Experimental data: the supplement of paper PMC11417369
± gives the standard deviation of the averaged measurements. Whole data set: some 25,000 sequences, median “ln(normalized median fluorescence intensity)” near 7.9, cut for the highest 2% near 11. For the sample, the highest values were picked, then their nearest neighbours and some sequences at random.

Test system: PfAP2-I AP2 domain 3 (GST-tagged)
Test: gcPBM binding intensity (ln(normalized median fluorescence intensity)); higher = stronger DNA binding
How it was run: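 Binding intensity is defined as the maximum Masliner-normalised natural-log median intensity across replicate spots for either probe orientation. It was measured on an Agilent 4 × 180k array of primer-extended double-stranded 36-bp intergenic genomic probes and negative controls, to which GST-tagged P. falciparum DNA-binding domains made in E. coli were applied for 1 h in 1× PBS with 1% milk, 0.2 mg/ml BSA, 0.5% salmon testes DNA and 0.03% Triton X-100. Detection was by Alexa488 anti-GST antibody and scanning at 488 nm.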

Sequence	gcPBM binding intensity (ln)
AAATTTATTATATATACATGCAATCATAAATAATGT [TGCATGCA_site539]	7.68 ± 0.48
ATATGTATGTATTTATTATTGTGCATTGTATTTATA [CACACA_negctrl_site664]	9.36 ± 0.38
AGCAATTTGGGGTGTACACACACCTTATTTAAATTA [CACACA_site1157]	8.23 ± 0.22
TATATTTATGTATATGTGCACATAAATTTAAGAATG [GTGCAC_site9512]	9.68 ± 0.19
TACAAACACCCATATACACACAAAAAAAAAATAAAA [CACACA_site5421]	7.78 ± 0.31
ATATATATATATAATGCACACATTATGAATTATGTA [CACACA_site3384]	11.3 ± 0.26
GTATTTAGATGATTAACACACATATGTGTATTAATA [CACACA_site6733]	7.92 ± 0.41
TATATAGAAAACAAGGCATGCAAATAACAAATTGTG [TGCATGCA_site473]	8.32 ± 0.91
ACGTGTATTTATTTAGTGCACTTTATATTTTTTCTT [GTGCAC_site9426]	11.5 ± 0.28
TAAAATATTATCTACGCACACATTAAAATAAAAAAA [CACACA_site3709]	8.32 ± 0.2
ATTATTATATATATAACACACATAATTATATACTTA [CACACA_site1563]	7.89 ± 0.38
AGAGGAAAAATAAAAGGAAAAAAGAAAATAATATTG [CACACA_negctrl_site852]	7.45 ± 0.73
GCAAGGTCCACACTGGTGCATTAAAAATAAAATATA [GTGCAC_site9956]	11.6 ± 0.41
AATCTAATATAATGCACACATAAAAAAAAAATCAAA [CACACA_site2714]	10.7 ± 0.74
ATATAATATAACAATACGCACACGTATACAAAAAAA [CACACA_site3151]	8.36 ± 0.41
TTTTGATATAAATATTAGATTAATAAATAAAAAAAT [CACACA_negctrl_site1635]	7.8 ± 0.39
TATATTATATATATGTGTACATATAAATGTAACAAA [XGTACX_site5025]	7.67 ± 0.34
TGTTTTTCATAGTGCACACATAACCAAAAATAGTAT [CACACA_site3150]	11.5 ± 0.67
AATTGAAAAATCAGCACACACACAAATACATACATA [CACACA_site3232]	8.09 ± 0.4
ATTTATATATATGTATGTACGTATGTGTGTATATGT [XGTACX_site7587]	8.55 ± 0.27
TATGTACACCCATATACACACCTCTATAATATATAT [CACACA_site4563]	8.38 ± 0.18
CAAGTATTAATTATGTGTACATATATATATATATAT [XGTACX_site5311]	9.36 ± 0.23
TATGTTTGTGTATATATTTATTTTTATGTAATTATA [GTGCAC_negctrl_site219]	7.75 ± 0.45

Sequence	gcPBM binding intensity (ln)
AAATCGTAATATATTTGTACTTATTTGAAAAATCCA [XGTACX_site8141]	7.76 ± 0.33
TAAAAGAAATAAGGTGCACACATATACATATATATA [CACACA_site8037]	10.19 ± 0.071
AATTTTTTTCTCCAAGTGCATTAGAACATTAACGTA [GTGCAC_site9413]	10.9 ± 0.53
TTTGAATACTGAATGGTGCAAATTGTTCTCCCCATG	10.9 ± 0.61
CTGTACACTTAAACGGTGCAAAAAGAAAAAAAAGAA	11 ± 0.38
CCATTTGATAATAATGCACACCACATATATTTATAT [CACACA_site9002]	11 ± 0.4
AATATATTTATATAGTGTACATTTTTTATATATGTA [XGTACX_site8142]	7.67 ± 0.18
ATTTTTAATATTATTACACACACTAATAAAAAAAAA [CACACA_site8265]	7.96 ± 0.27
ATATATATATATATAGTGCAAATATCTTCTTTATAA	10.4 ± 0.26
ATGCTTATTATTTATTGTACTGAATAAATATATCTG [XGTACX_site4483]	7.79 ± 0.46
TTATATGCATAAAAACGTACAAAAATGTATTCATGT [XGTACX_site2215]	8.06 ± 0.52
GATATACAATTTAAGTGTACTATAATAAAATATATA [XGTACX_site3013]	7.79 ± 0.071
TATATATATATATATGTGCACTGGACATATTTTTAT [GTGCAC_site9721]	10.09 ± 0.099
ATTCAATATATATACACACACACTTTTAATAATTAA [CACACA_site3770]	8.1 ± 0.43
CATAATATTAAATCAGTGCAAATATACAGAATAAAT [GTGCAC_site9786]	10.1 ± 0.17
ATTAAGACACATTGCACACGTGCACCCATAGAAAAA [CACACA_site408]	11.02 ± 0.099
ACAAAGTAAAATAATGCATGTAGGTATACATAATTA [TGCATGCA_site607]	7.71 ± 0.81
ATATCATTTTCCTGCACACATAAATTTATATAATAT [CACACA_site1048]	9.45 ± 0.38
AAAAAAAAAAAAAAAACACACAAACAAATGAATAAA [CACACA_site5769]	8.76 ± 0.66
ATAATAAATTCTACGCGTACAAAACCATGAACATTA [XGTACX_site7505]	8.02 ± 0.38
AAATAAAAAAGTAGTACACACTTCACGATATTTTTT [CACACA_site6015]	7.89 ± 0.43
AATAAATACTAAATGGTGCAAAATTTTTTAACACTG	10.8 ± 0.42
